Laboratory results taken from PubChem BioAssay (NCI).
The panel holds about 79,000 compounds, 15% with a hit somewhere; the sample as a whole holds those more often. A number with no mark means an inactive call. The source made the active and inactive calls. Rule as the data show it: active = growth inhibition above about 70%; inactive = the rest.

Assay: NCI Yeast Anticancer Drug Screen. Data for the mlh1 strain (AID 171);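 also: 0% = growth of vehicle-treated control cultures of the same strain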
Conditions: S. cerevisiae mlh1 strain growth inhibition, stronger effect = higher value
Protocol: Growth inhibition of yeast strains with defined genetic alterations is measured as a screen for potential anti-cancer activity. Selected strains with alterations in DNA damage repair or cell cycle control were exposed to compounds and growth inhibition was measured relative to vehicle treated controls. The strain used in this assay is mlh1

Compound | growth inhibition (at 1.2 µM) [%] | growth inhibition (at 3.7 µM) [%] | growth inhibition (at 11.0 µM) | growth inhibition (at 33.0 µM) | growth inhibition (at 100.0 µM)
CC(C)OC(=O)NNc1c(Cl)cc(Cl)cc1Cl | -2 | -1 | 4% | 8% | 8%
O=[N+]([O-])c1cc(Cl)ccc1S(=O)(=O)c1ccc(Cl)cc1[N+](=O)[O-] | -3 | 3 | 44% | 85% (active) | 80% (active)
CC1=CC(=O)C=CC1=Nc1cc(Cl)c(O)c(Cl)c1 | -51 | -24 | -21% | 10% | 91% (active)
CC(CC/C(=N/O)c1ccccc1)(CC/C(=N\O)c1ccccc1)[N+](=O)[O-] (stereo not given) | -4 | -3 | -7% | -6% | 32%
O=C(O)c1c2ccc(Cl)cc2nc2[nH]c(=O)[nH]c(=O)c12 | -29 | -24 | -29% | -11% | 30%
O=C1C(CCSc2ccccc2)C(=O)N(c2ccccc2)C1c1ccccc1 (stereo not given) | 1 | -14 | 28% | 95% (active) | 90% (active)
CSC(=S)N/N=C/c1ccccc1 | 1 | 3 | 25% | 26% | 37%
BrC1C2CCC3OC3C12 (stereo not given) | -1 | 4 | 86% (active) | 99% (active) | 99% (active)
